# From PubChem BioAssay
# A selection follows.
# aSyn UTR act: Activators working through SNCA 5'UTR binding (MLPCN). alpha-synuclein 5'UTR reporter, activators screen. activity score, % (tested at 7.5 µM), hits read low. 7.1% of 300,000 active. AID 1814; in the data active = activity score below about -60%
# * = called active by the depositor.
SMILES,aSyn UTR act
O=C(CSc1nnc(-c2ccc(F)cc2)o1)N1CCCCC1,-88*
Cc1ccc(C(=O)Nc2ccc(C(=O)/C=C/c3cccs3)cc2)cc1,-201*
CCCC1CCC(c2nc(-c3cccnc3)no2)CC1 (centres undefined),-166*
O=C(N/N=C\c1cc(Br)cs1)C1COc2ccccc2O1 (centres undefined),-127*
Cc1cccc(-n2ncc3c(Nc4ccc(F)cc4)ncnc32)c1,-108*
CCCCNc1nc(N)nc(-c2cc(Cl)ccc2O)n1,-67*
Cc1ccccc1Nc1nc(N)nc(CSc2ccc(F)cc2)n1,-125*
O=C(NN=C1C2CC3CC(C2)CC1C3)c1cccs1,-87*
COC(=O)c1c(-c2cccnc2)csc1NC(=O)c1cc(C)on1,-231*
CSc1ccccc1OCc1cc(C(=O)N(C)Cc2ccc(C)o2)no1,-123*
COc1ccc(-c2nnc(N(C)C(=O)c3ccno3)s2)cc1,-138*
CCn1c(C)cc(/C=C2/NC(=O)N(c3ccccc3)C2=O)c1C,-153*
Cc1nc2cc(N3CCCCC3)c(NC(=O)c3ccncc3)cc2c(=O)n1Cc1ccc(Cl)cc1,62
CC(=O)Nc1ccccc1C(=O)C(=O)Nc1ccc(F)c(Cl)c1,-123*
COc1ccc(OCc2cc(C(=O)N(C)Cc3nnc(C)o3)no2)c(Cl)c1,-121*
CCN(CC)CCN(C(=O)/C=C/c1cccs1)c1nc2ccc(C)cc2s1,-79*
O=C(Nc1ccccc1)C1=C[C@@H](c2ccccc2)C[C@@H](OCc2ccc(CO)cc2)O1,-94*
O=C(NCCc1ccccc1F)c1ccc2c(c1)OCCO2,108
Cc1ncsc1C(=O)Nc1nc2c(s1)CC(C)CC2 (centres undefined),-126*
COc1ccc(-n2nc(C(=O)NCC(=O)N3CCN(c4ccc(F)cc4)CC3)c3ccccc3c2=O)c(OC)c1,-65*
Cc1ccc(NC(=O)c2ccc3nc[nH]c3c2)c(O)c1,-99*
O=C(Nc1ccc(OCc2ccccc2)cc1)c1cccs1,-158*
O=C(N/N=C/c1ccc(OCC(=O)N2CCCCC2)cc1)c1ccccc1O,-74*
O=C(c1cccs1)N(CCN1CCCCC1)CC1CCCN(C2CCCC2)C1 (centres undefined),-113*
Cc1cc2c(ccc3c2no[n+]3[O-])nn1,-100*
SMILES,aSyn UTR act
COCc1nnc(NC(=O)c2sc3ccccc3c2Cl)s1,-102*
CC(=C\c1ccccc1)/C=C1/SC(=S)N(CCCC(=O)O)C1=O,67
CC(C)(C)c1ccc(C(=O)Nc2ccc(CC(=O)O)cc2)o1,111
Cc1ccc(NC(CC(=O)c2ccccc2)C(=O)O)cc1Cl (centres undefined),-125*
CCCCCC(=O)Nc1ccc2ccccc2c1,-175*
COc1ccc(NC(=O)c2cc3ccccc3cc2O)cc1,-119*
COC(=O)c1ccc(NC(=O)c2ccc3nc(C)sc3c2)cc1,-180*
COCC1CCCCN1C(=O)c1ccc2oc(CCCc3ccccc3)nc2c1 (centres undefined),-86*
CCC(=O)c1ccc(N2CCN(C(=O)c3cccs3)CC2)c(F)c1,-103*
Cc1ccc(-c2csc(NC(=O)c3ccc([N+](=O)[O-])o3)n2)cc1,-234*
Cc1nc2ccc(NC(=S)NCc3ccccc3)cc2nc1C,-80*
CC1=C(CC(=O)c2ccccc2)C(=O)c2ccccc2C1=O,-79*
Cc1ccccc1C(=O)O/N=C(\N)Cc1cccs1,-131*
Cc1cc(N/N=C\c2ccccc2)nc(-c2ccccc2O)n1,-138*
COc1ccc(OC)c(-c2csc(NC(=O)C3=NN(c4ccccc4)C(=O)CC3)n2)c1,-129*
O=C(Nc1ccc2c(c1)oc1ccccc12)c1ccc(Br)o1,-210*
[O-]/C(=C(\C(=S)Nc1ccccc1F)[n+]1ccccc1)c1ccc(-c2ccccc2)cc1,-71*
CN=c1scc(-c2ccc(OC)cc2)n1/N=C(\C)c1cccnc1,-156*
CCC1(c2ccc(Cl)cc2)NC(=S)N(c2ccccc2)N1 (centres undefined),-71*
COc1cccc(Nc2ccc(C(=O)O)cc2N)c1,-118*
COc1cc(CNc2ccc3c(c2)CCC3)cc(OC)c1O,-226*
CCC(C)(C)NC(=O)C(c1ccncc1)N(C(=O)c1sc(C)nc1C)c1ccc(C)cc1 (centres undefined),-62*
Cc1ccc(COc2cccc(/C=N/NC(=O)c3nnn(-c4nonc4N)c3C)c2)cc1,-152*
O=C(Cc1cccc2ccccc12)Nc1ccc2c(c1)C(=O)NC2=O,-65*
CC(C)N1CN=C(Nc2nc3ccccc3o2)NC1,-70*
SMILES,aSyn UTR act
O=C(Nc1ccccc1F)C1COc2ccccc2O1 (centres undefined),-91*
Cc1ccc(S(=O)(=O)Nc2ccccc2CNc2ccccn2)cc1,-75*
COc1ccc(/C=C2\CCC(C3CCCC3)C2=O)cc1 (centres undefined),-179*
CCCN1CCC(Oc2cccc(C(=O)NCCc3ccccc3)c2)CC1,-72*
COc1ccc(/C=N/NC(=O)COc2ccccc2-c2ccccc2)cc1,70
CCOC(=O)c1c(C)oc2c1c(C(c1ccccc1)N1CCOCC1)c(O)c1ccccc12 (centres undefined),-205*
c1cc(-c2cccs2)nc(-c2cccs2)c1,-104*
COc1cc(NC(=O)c2cc(-c3ccccc3Cl)on2)cc(OC)c1OC,-76*
COc1ccccc1C(O)Cc1nc2ccccc2n1C (centres undefined),-87*
Cc1ccc(-c2ccc(SCC(=O)N3CCN(c4ccccc4)CC3)nn2)cc1,-91*
COc1ccc(C(=O)CSc2nccn2C)cc1,-80*
CN(C(=O)c1ccncc1)c1nnc(-c2ccccn2)s1,-66*
O=C(NNC(=S)Nc1ccccc1Cl)c1ccccc1,-98*
O=C(O)c1ccc(COc2ccc(CO)cc2Cl)cc1,-92*
CCNC(=S)Nc1ccc(-c2nc3ccccc3[nH]2)cc1,-161*
O=S(=O)(Nc1ccc(-c2nc3cccnc3s2)cc1)c1ccccc1F,-84*
CS(=O)(=O)N1CCN(c2nc3ccccc3s2)CC1,-80*
CCOc1ccccc1C(=O)N1CCN(c2cccc(Cl)c2)CC1,95
CN(C)c1ccc(/C=N\NC(=O)c2csnn2)cc1,-146*
O=C(NCc1cccs1)c1ccc(N2CCCC2=O)cc1,-106*
O=C(Nc1nnc(-c2ccccc2F)s1)Nc1ccccc1F,-155*
CCCCNC(=O)C1CCN(Cc2ccc(OCc3ccccc3)c(OC)c2)CC1,-115*
CCCCCCN1C=CC(=C2C(=O)c3ccccc3C2=O)C=C1,107
Cn1c(/C(C#N)=C(\O)c2ccc(Br)s2)nc2ccccc21,-72*
COc1cc(/C=N/NC(=O)c2cccc([N+](=O)[O-])c2)ccc1OCc1ccc(C)cc1,-99*
SMILES,aSyn UTR act
O=C(Nc1ccccc1)C1=C[C@H](c2ccccc2)C[C@H](OCCCCO)O1,-147*
O=C(O)c1ccccc1C(=O)Nc1ccccc1NC(=O)c1ccccc1C(=O)O,-126*
Nc1nonc1-n1nnc(C(=O)N/N=C/C=C/c2ccccc2)c1CSC1=NCCS1,-80*
COc1nc(-c2ccccc2)ccc1-c1noc(-c2ccco2)n1,-168*
CC(C)c1ccc(CNc2ccc3c(c2)ncn3C)cc1,-206*
O=C1NC(=S)N/C1=C/C=C/c1ccccc1,-92*
Cc1ccc(OCCSc2nc(N)cc(N)n2)cc1,-120*
Cc1ccc(-c2nnc(-c3cccnc3)o2)cc1,-113*
CCOC(=O)/C(=C/c1ccccc1)NC(=O)c1ccco1,-65*
